Compound activity deposited in PubChem BioAssay by National Center for Advancing Translational Sciences (NCATS).
Most compounds without a hit are left out; they make up all but 12% or so of the library.
G9a block – qHTS Assay for Inhibitors of Histone Lysine Methyltransferase G9a. Histone-lysine N-methyltransferase EHMT2 (Homo sapiens), Q96KQ7. G9a H3K9 monomethylation, AlphaScreen, 2 h. Potency, µM (highest dose often 102 µM), for the others: at the highest dose activity, negative = inhibition, hits mostly inhibitors. 350,000 compounds, 8.8% hits. AID 504332, 2011; note: potency is the fitted concentration of half-maximal effect; % is set by controls: 0 for no effect and ±100 for the full control effect; nearly all actives have a fitted effect of over 75% in size
Target sequence (Q96KQ7 913-1193 limits assumed): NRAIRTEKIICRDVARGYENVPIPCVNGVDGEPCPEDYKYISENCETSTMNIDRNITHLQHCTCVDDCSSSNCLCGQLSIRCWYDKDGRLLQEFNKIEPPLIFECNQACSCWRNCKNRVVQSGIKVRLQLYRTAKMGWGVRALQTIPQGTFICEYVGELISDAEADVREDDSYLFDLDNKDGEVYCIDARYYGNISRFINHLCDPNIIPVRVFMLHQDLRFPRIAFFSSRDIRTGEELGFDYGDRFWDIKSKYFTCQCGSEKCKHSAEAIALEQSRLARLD
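Quantitative HTS format: methyltransferase activity on a biotin-tagged H3K9 peptide is measured by AlphaScreen, using a rabbit anti-monomethyl-H3K9 antibody with streptavidin donor and anti-IgG acceptor beads. Final levels are 20 nM enzyme, 500 nM peptide, 20 uM SAM; 2 h RT.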
BAZ2B inh – qHTS Assay for Inhibitors of BAZ2B; Bromodomain adjacent to zinc finger domain protein 2B (Homo sapiens), Q9UIF8; AlphaScreen BAZ2B-H3K14Ac peptide displacement; Potency, µM (top dose mostly 114 µM), for inactives: at the highest dose activity change, negative = inhibition, most hits filed as inhibitors; 360,000 compounds, 4.4% hits; note: potency is the fitted concentration of half-maximal effect; % is set by controls: 0 for no effect and ±100 for the full control effect; nearly all actives have a fitted effect of over 60% in size
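In this displacement format the biotinylated H3(5-23) peptide acetylated at Lys14 serves as ligand at 50 nM, with BAZ2B at 50 nM in PBS pH 7.4 containing 0.01% Tween-20. Donor and acceptor beads are 10 ug/mL final.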
JMJD2A Tudor inh – qHTS Assay for Inhibitors of JMJD2A-Tudor Domain | Potency, µM (series often up to 114 µM), inactives show at the top dose activity change, negative = inhibition, hits mostly inhibitors | Lysine-specific demethylase 4A (Homo sapiens), O75164 | AlphaScreen JMJD2A-Tudor / H3K4me3 peptide binding | 390,000 compounds, 4.4% hits; note: potency is the fitted concentration of half-maximal effect; % is set by controls: 0 for no effect and ±100 for the full control effect; nearly all actives have a fitted effect of over 50% in size
PLK1 PBD inh – qHTS for Inhibitors of PLK1-PDB (polo-like kinase 1 - polo-box domain): Primary Screen; Potency, µM, for inactives: max response, negative = inhibition, usual class: inhibitors; Serine/threonine-protein kinase PLK1 (Homo sapiens), P53350; 360,000 compounds, 2.8% hits; AID 720504, 2013; Plk1 PBD binding of FITC phosphopeptide, fluorescence polarization; note: potency is the fitted concentration of half-maximal effect; series mostly up to about 57 µM; % is set by controls: 0 for no effect and ±100 for the full control effect; nearly all actives have a fitted effect of over 65% in size
PI5P4Ka inh – qHTS for Inhibitors of phosphatidylinositol 5-phosphate 4-kinase (PI5P4K); 330,000 compounds, 1.2% hits; max response, %; PI5P4Kalpha enzyme, ADP-Glo luminescence, 60 min; hits give low values; Phosphatidylinositol 5-phosphate 4-kinase type-2 alpha (Homo sapiens), P48426; active = max response of -50% or lower; inconclusive = between -30% and -50%; inactive = -30% or higher; note: value at the top dose of about 77 µM; % is set by controls: 0 for no effect and ±100 for the full control effect
Target sequence (P48426 whole entry, looked up): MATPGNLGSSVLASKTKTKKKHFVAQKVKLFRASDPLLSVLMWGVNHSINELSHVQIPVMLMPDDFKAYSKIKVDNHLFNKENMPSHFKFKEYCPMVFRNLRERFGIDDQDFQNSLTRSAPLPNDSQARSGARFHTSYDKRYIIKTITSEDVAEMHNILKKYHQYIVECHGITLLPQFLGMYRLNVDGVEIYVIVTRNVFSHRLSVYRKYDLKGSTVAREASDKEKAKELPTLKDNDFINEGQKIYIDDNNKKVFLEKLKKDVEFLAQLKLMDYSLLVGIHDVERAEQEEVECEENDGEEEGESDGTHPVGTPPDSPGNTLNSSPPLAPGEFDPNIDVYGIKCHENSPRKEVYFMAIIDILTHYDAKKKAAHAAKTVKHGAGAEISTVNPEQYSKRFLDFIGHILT
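Single end-point luminescence (ADP-Glo) quantified ADP from PI5P4Kalpha turnover; ATP 5 microM final, 1 h at RT, 0.1% CHAPS and 0.28 mM EGTA in HEPES pH 7.4.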
HP1b binding inh – HTS for Inhibitors of HP1-beta Chromodomain Interactions with Methylated Histone Tails; Chromobox protein homolog 1 (Homo sapiens), P83916; AlphaScreen HP1-beta / biotin-H3K9me3 peptide binding; Potency, µM (doses to about 114 µM), without a hit: at the top dose activity change, negative = inhibition, usual class: inhibitors; 390,000 compounds, 0.56% hits; AID 540317, 2011; note: potency is the fitted concentration of half-maximal effect; nearly all actives have a fitted effect of over 70% in size
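AlphaScreen: HP1-beta (50 nM) preformed 30 min with biotin-H3(1-18)K9me3 peptide (50 nM) in PBS pH 7.4, 0.01% Tween-20. Compound added for 30 min at RT, then streptavidin donor/nickel chelate acceptor beads (10 ug/mL) for 30 min.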
The depositor's hits bear a star; ! = a repeat was not active; [ ] = remark or other dose. Unless noted, calls come from the whole dose curve; as a rule, active = well fitted curve in the direction sought with a large enough effect; inconclusive = small, poorly fitted or top-dose-only effect, or another doubt; inactive = no such curve, though single readings can be large; an effect the other way counts as inactive or inconclusive.

How did Cn1c(=O)c2c(nc(NCCCO)n2Cc2cccc(C(F)(F)F)c2)n(C)c1=O do in these assays?
G9a block: 34.0%[12.7 µM]; BAZ2B inh: 10.0%; JMJD2A Tudor inh: -28.7%; PLK1 PBD inh: -9.4%; PI5P4Ka inh: 16.7; HP1b binding inh: 17.9%

What do the screens show for `O=C(CNCc1ccccc1Cl)Nc1ccc(C(=O)N2CCCCC2)cc1`?
G9a block: 5.62µM*; BAZ2B inh: 22.4µM*; JMJD2A Tudor inh: inconclusive; PLK1 PBD inh: 0.6%; PI5P4Ka inh: 0.1; HP1b binding inh: inconclusive

What do the screens show for `c1ccc(C2CC(c3ccccc3)C(c3ccccc3)N2)cc1` (configuration not stated)?
BAZ2B inh: 17.3%; JMJD2A Tudor inh: 21.6%; PLK1 PBD inh: -3.1%; PI5P4Ka inh: 10.5; HP1b binding inh: 68.7%

What do the screens show for `COC(=O)CCSc1cc(NCCOC(C)=O)c([N+](=O)[O-])c2nonc12`?
G9a block: 25.8%; BAZ2B inh: -10.6%; JMJD2A Tudor inh: -7.7%[57.1 µM]; PLK1 PBD inh: -8.7%; PI5P4Ka inh: 3.1; HP1b binding inh: -6.1%[57 µM]

Results for Cc1c(C(=O)N(Cc2ccc(Cl)cc2)CC2CCCO2)oc2ccc(F)cc12 (configuration not stated) ?
G9a block: 77.7%[59 µM]; BAZ2B inh: 46.5%; JMJD2A Tudor inh: 63.2%; HP1b binding inh: 114.5%

Results for CCn1cc(C(=O)O)c(=O)c2cnc(N3CCN(C(=S)NC(=O)c4ccc(Cl)cc4)CC3)nc21 ?
G9a block: inconclusive; BAZ2B inh: -13.4%; JMJD2A Tudor inh: -2.9%[11.4 µM]; PLK1 PBD inh: -14.8%; PI5P4Ka inh: 5.1; HP1b binding inh: 50.0%

What do the screens show for `CCN(CC)c1ccc(NC(=O)C2CC3CCC2C3)cc1` (configuration not stated)?
G9a block: 6.31µM*; BAZ2B inh: -67.6%; JMJD2A Tudor inh: 79.4µM*; PLK1 PBD inh: -5.8%; PI5P4Ka inh: -6.8; HP1b binding inh: inconclusive

Results for Cc1ccc(NC(=O)CN2C(=O)N/C(=C/c3ccco3)C2=O)cc1 ?
G9a block: 0.2%[0.0925 µM]; BAZ2B inh: -7.5%; JMJD2A Tudor inh: -32.6%; PLK1 PBD inh: -17.1%; PI5P4Ka inh: inconclusive; HP1b binding inh: 5.3%

How did COc1cccc(NC(=O)CN(C)C(C)C(=O)Nc2ccc(C(C)=O)cc2)c1 (configuration not stated) do in these assays?
G9a block: -0.9%; BAZ2B inh: -18.9%; JMJD2A Tudor inh: -17.1%; PLK1 PBD inh: -6.2%; PI5P4Ka inh: -1.6; HP1b binding inh: 21.8%

Results for COc1ccccc1/C=N/NS(=O)(=O)c1ccccc1 ?
G9a block: inconclusive; BAZ2B inh: -5.3%; JMJD2A Tudor inh: 3.0%; PLK1 PBD inh: -7.6%; PI5P4Ka inh: -3.5; HP1b binding inh: 77.1%

Results for CCOc1ccc(CCNC(=O)c2nc(-c3cccc(F)c3)n3c2CCCCC3)cc1OCC ?
G9a block: 28.2µM*; BAZ2B inh: 17.8µM*; JMJD2A Tudor inh: 50.1µM*; HP1b binding inh: inconclusive

How did CCOC(=O)Cc1c(C)nc2c(C#N)c[nH]n2c1=O do in these assays?
G9a block: 79.4µM*; BAZ2B inh: -6.2%; JMJD2A Tudor inh: -24.1%; PLK1 PBD inh: 0.2%; HP1b binding inh: 31.1%

What do the screens show for `O=C(O)CSc1c2c(nc3cc(C(=O)Nc4ccc(F)c(Cl)c4)ccc13)CCCC2`?
BAZ2B inh: 50.1µM*; JMJD2A Tudor inh: -31.6%; PLK1 PBD inh: -19.7%; PI5P4Ka inh: 1.5; HP1b binding inh: 4.3%[57 µM]

Results for CC1(C)OC(=O)C2=C(C[C@@H](CCc3ccccc3)O[C@H]2CCc2cccc(Cl)c2)O1 ?
PLK1 PBD inh: 3.4%; PI5P4Ka inh: 8.2

How did N#CC(=C(/N)Sc1ccccc1N)/C(C#N)=C(\N)Sc1ccccc1N do in these assays?
G9a block: 12.6µM*

Results for Cn1c(=O)c2sccc2n2c(CCC(=O)N3CCN(c4cccc(Cl)c4)CC3)nnc12 ?
G9a block: 2.0%[59 µM]; BAZ2B inh: 1.6%; JMJD2A Tudor inh: 0.3%; HP1b binding inh: 21.2%

What do the screens show for `Nc1c(Cl)cc(C2=NCCn3c2c2ccc(C(F)(F)F)cc2[n+]3[O-])cc1Cl`?
G9a block: inconclusive; BAZ2B inh: inconclusive; JMJD2A Tudor inh: 4.47µM*; PLK1 PBD inh: -4.9%; PI5P4Ka inh: -4.2; HP1b binding inh: 17.5%

Results for CCC1(C)Cc2ccccc2-c2c1c(=O)n(-c1ccc(C)cc1)c1nnnn21 (configuration not stated) ?
G9a block: 50.1µM*; BAZ2B inh: 1.1%; JMJD2A Tudor inh: -6.3%; PLK1 PBD inh: -0.3%; PI5P4Ka inh: 0.8; HP1b binding inh: 26.1%

What do the screens show for `CCc1ccccc1N1C(=O)N(C)c2ccccc2S1(=O)=O`?
G9a block: 13.9%[59 µM]; BAZ2B inh: 5.3%; JMJD2A Tudor inh: -6.0%; HP1b binding inh: 17.0%

Results for CCn1c(C)nc2cc(C(=O)NNC(=S)Nc3ccccc3)ccc21 ?
G9a block: 44.7µM*; BAZ2B inh: 0.3%; JMJD2A Tudor inh: -9.8%; PLK1 PBD inh: inconclusive; PI5P4Ka inh: 0.2; HP1b binding inh: 28.2%

Results for CCCCCN(C(=O)CCC(=O)OCc1cccc(F)c1)c1c(N)n(CCCC)c(=O)[nH]c1=O ?
G9a block: -9.4%; BAZ2B inh: -4.2%; JMJD2A Tudor inh: -6.9%; PLK1 PBD inh: -1.4%; PI5P4Ka inh: 9.1; HP1b binding inh: 7.6%

How did O=C1C=C(Nc2ccc(O)cc2)C(=O)c2ccccc21 do in these assays?
BAZ2B inh: 28.2µM*; JMJD2A Tudor inh: inconclusive; PLK1 PBD inh: -3.4%; PI5P4Ka inh: inconclusive; HP1b binding inh: -8.6%

Results for CCc1nnc(NS(=O)(=O)c2ccc(NC(=S)NC(=O)c3ccncc3)cc2)s1 ?
G9a block: 50.1µM*; BAZ2B inh: inconclusive; JMJD2A Tudor inh: inconclusive; PLK1 PBD inh: -16.5%; PI5P4Ka inh: 6.8; HP1b binding inh: 9.4%

How did Cc1cccc(C(c2sc3nc(-c4ccco4)nn3c2O)N2CCN(c3ccccc3F)CC2)c1 (configuration not stated) do in these assays?
G9a block: inconclusive; BAZ2B inh: -37.8%; JMJD2A Tudor inh: inconclusive; HP1b binding inh: -15.8%

How did C=CCN(C(=O)CCS(=O)(=O)c1cccc2nsnc12)c1ccccc1 do in these assays?
G9a block: 44.7µM*; BAZ2B inh: -3.9%; JMJD2A Tudor inh: -23.0%; PLK1 PBD inh: inconclusive; PI5P4Ka inh: -11.7; HP1b binding inh: 2.7%
